# hgDAF-12 ag = activates the H. glycines DAF-12 receptor ligand-binding domain | HEK293 GAL4-hgDAF12 UAS-luciferase reporter, agonist luminescence; normalized to butyrate control | activation, % at 6.8 µM | hit rate 1.8% among 370,000 | AID 687014;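 active = activation above a cutoff set at the mean of all screened compounds plus 3 SD, cut at about 10% in these data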;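 also: 0% = DMSO wells and 100% = sodium butyrate wells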
# DAX1 inh-1 = blocks DAX1 repression of SF-1 activated StAR promoter. HEK293T StAR-luciferase reporter, SF-1/DAX-1 repression relief. inhibition, % at 6.8 µM. hit rate 1.1% among 370,000. AID 652010;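 active = inhibition above the mean over all tested compounds plus 3 SD, cut at about 3.6% in these data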;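 also: 0% = DAX-1 cells with DMSO and 100% = cells lacking DAX-1 with DMSO; higher inhibition means more luminescence from relief of DAX-1 repression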
# ssDAF12 agonist = activates DAF-12 receptor from parasite S. stercoralis. AID 652126. hit rate 1% among 370,000. HEK293 ssDAF-12/GRIP1 lit1-tk-luc reporter, luminescence; % of 3 µM dafachronic acid response. activation, % at 6.8 µM;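 active = activation above the mean over all tested compounds plus 3 SD, cut at about 0.9% in these data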;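 also: 0% = DMSO-only wells and 100% = 3 µM delta7-dafachronic acid wells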
# DAX1 inh-2 = inhibitors of human orphan nuclear receptor DAX1 (NR0B1) | P51843 | HEK293 Gal4-DAX1 luciferase reporter, luminescence | inhibition, % at 6.75 µM | hit rate 0.99% among 340,000;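 active = inhibition above the mean over all tested compounds plus 3 SD, cut at about 4.2% in these data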;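 also: 0% = DAX1-transfected cells with DMSO and 100% = empty-vector control cells with DMSO; inhibition shows as a rise in luminescence from relieved DAX1 repression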
# Target sequence (P51843 207-470 limits assumed): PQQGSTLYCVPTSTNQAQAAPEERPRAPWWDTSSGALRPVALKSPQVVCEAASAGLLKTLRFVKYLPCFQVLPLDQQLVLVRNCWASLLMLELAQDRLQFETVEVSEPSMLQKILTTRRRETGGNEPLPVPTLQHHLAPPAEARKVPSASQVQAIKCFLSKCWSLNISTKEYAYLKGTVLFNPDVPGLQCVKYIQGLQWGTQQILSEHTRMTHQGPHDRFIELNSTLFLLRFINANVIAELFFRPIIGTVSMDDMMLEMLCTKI
# FXN GAA850 act = activators of GAA850 frataxin (FXN) promoter | HEK293 lucGAA850 FXN promoter luciferase reporter, 24 h; percent of 10 µM SAHA response | activation, % at 6 µM | hit rate 0.56% among 360,000 | AID 540364;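 active = activation above the average of all compounds screened plus 3 SD, cutoff fixed separately per campaign, cut at about 7.5% in these data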;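 also: 0% = DMSO wells and 100% = 10 µM SAHA wells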
# hcDAF-12 act = activators of H. contortus DAF-12 nuclear receptor. hit rate 1.4% among 370,000. HEK293 hcDAF-12 lit1-tk-luc reporter, luminescence; 0% DMSO, 100% Δ7-dafachronic acid. activation, % at 6.8 µM;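 active = activation above the mean of all tested compounds plus 3 SD, cut at about 5.5% in these data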;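 also: 100% = response to 3 µM Δ7-dafachronic acid high control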
# GAA30 counter = GAA30 FXN promoter activation counter-screen; shares compounds with FXN GAA850 act; HEK293 lucGAA30 FXN promoter luciferase, 24 h; DMSO = 0%, 5 µM ipriflavone = 100%; activation, % at 6 µM; hit rate 66% among 1,900; AID 588350;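 active = mean activation above the mean of solvent-only control wells plus 3 SD, cut at about 22% in these data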;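 also: counterscreen of GAA850 promoter hits where activity marks nonselective or luminescence artifacts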
# FXN GAA850 conf = GAA850 FXN promoter activation confirmation; hit rate 86% among 1,900; HEK293 lucGAA850 FXN promoter luciferase reporter, 24 h; 100% = activation by SAHA; activation, % at 6 µM; AID 588351; shares compounds with FXN GAA850 act;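 active = mean activation above a set limit taken from the primary screen, cut at about 8% in these data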;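 also: 0% = DMSO wells and 100% = 10 µM SAHA wells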
# DAX1 conf = confirmation of human DAX1 (NR0B1) inhibitors; shares compounds with DAX1 inh-1; HEK293T StAR-promoter luciferase reporter, SF-1/DAX-1 repression; inhibition, % at 6.8 µM; hit rate 87% among 2,400; AID 652134;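 active = inhibition above the average of every tested compound plus 3 SD, cut at about 3.8% in these data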;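 also: 0% = DAX-1 cells with DMSO and 100% = no DAX-1 control cells with DMSO; active compounds raise luminescence by relieving repression of the StAR reporter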
# SF1 AF2mut Luc = nonselective inhibitor or artifact in SF-1 mutant DAX1 counter-screen; shares compounds with DAX1 inh-1; HEK293 StAR-luciferase, SF-1 AF2 mutant, luminescence; inhibition, % at 6.8 µM; hit rate 78% among 2,400;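 active = inhibition above the mean of all tested compounds plus 3 SD, cut at about 3% in these data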;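 also: 0% = DAX-1 transfected cells with DMSO and 100% = cells without DAX-1 with DMSO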
# LXRb hcDAF ctr = activates human LXR-beta, counter-screen for hcDAF-12 agonists; shares compounds with hcDAF-12 act; HEK293 Gal4-LXR tk-luc reporter, luminescence, 24 h; normalized: DMSO 0%, positive control 100%; activation, % at 6.8 µM; 3,400 tested, under 10 active; AID 743027;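 active = mean percent activation of the reporter above a cutoff set as the average over tested compounds plus their standard deviation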
# Target sequence (P55055 whole entry, looked up, the tested form may be a part): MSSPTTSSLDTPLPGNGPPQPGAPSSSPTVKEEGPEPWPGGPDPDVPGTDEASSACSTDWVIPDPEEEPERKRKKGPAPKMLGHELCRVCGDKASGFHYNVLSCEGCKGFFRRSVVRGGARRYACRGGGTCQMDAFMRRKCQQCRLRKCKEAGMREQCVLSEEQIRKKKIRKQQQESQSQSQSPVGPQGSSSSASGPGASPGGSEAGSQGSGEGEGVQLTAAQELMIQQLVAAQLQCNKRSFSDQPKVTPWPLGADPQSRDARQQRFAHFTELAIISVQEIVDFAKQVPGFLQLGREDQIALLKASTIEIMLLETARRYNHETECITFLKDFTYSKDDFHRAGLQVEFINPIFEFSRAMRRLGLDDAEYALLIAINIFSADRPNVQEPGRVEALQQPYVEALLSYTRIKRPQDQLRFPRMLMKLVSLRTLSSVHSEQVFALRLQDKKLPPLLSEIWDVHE
# hcDAF12 conf = hcDAF-12 agonism, confirmation assay. shares compounds with hcDAF-12 act. HEK293 hcDAF-12 lit1-tk-luc reporter, luminescence; % of Δ7-dafachronic acid response. activation, % at 6.8 µM. hit rate 61% among 3,400;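 active = mean activation across triplicate tests above the threshold derived from the earlier primary screen, cut at about 5.5% in these data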;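 also: 0% = DMSO only wells and 100% = 3 µM Δ7-dafachronic acid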
# An asterisk follows results filed as active; . = no result shown; ! = not active in a repeat. Rows were chosen to be rich in hits. Some 4.5% of all compounds tested hit in one or more screens of this group.
SMILES,hgDAF-12 ag,DAX1 inh-1,ssDAF12 agonist,DAX1 inh-2,FXN GAA850 act,hcDAF-12 act,GAA30 counter,FXN GAA850 conf,LXRb hcDAF ctr,hcDAF12 conf,others
COC(=O)CN1C(c2cccc(Cl)c2)=Nc2ccc(Cl)cc2C1c1ccccc1 (stereo unspecified),1,0,-1,0,8.5*,10*,39*,15*,0,2,
Cn1c(=O)c(/C=C/c2ccccc2)nc2ccccc21,23*,4.2*,2.4*,3,8.1*,13*,127*,50*,1,16*,
COC(=O)CN1C(c2ccc(OC)cc2)=Nc2ccc(Cl)cc2C1c1ccccc1 (stereo unspecified),1,0,-2,1,4,-1,.,.,.,.,
CCc1cc2c(nc1CC)CCCN2S(=O)(=O)c1c(C)noc1C,1,0,-1,.,.,0,.,.,.,.,
c1ccc(C2=NN(c3ccccc3)CC2)cc1,11*,2,1,4.3*,7.7*,6.7*,108*,30*,0,4,
Cc1ccccc1-c1nnc(-c2cccs2)o1,9,1,1.3*,4,8.0*,7.7*,106*,30*,1,8.6*,
Cc1[nH]cnc1/C=N\NC(=O)c1cccc(S(=O)(=O)N(C)C)c1,1,1,-2,.,.,2,.,.,.,.,
c1ccc2[nH]c(-c3ccnc4ccccc34)nc2c1,6,1,-1,-1,9.4*!,6.7*!,65*,19*,0,7.9*,
Cc1ccccc1-c1ccc(C(=O)Nc2cccc(F)c2)o1,8,0,0,2,7.7*,7.3*,57*,17*,0,5.7*,
CCCCOCCCNC(=O)C[C@H]1C[C@@]2(C(=O)OC)C(=C[C@H](COCc3ccccc3)O[C@@H]2C)N(CCc2ccc(OC)c(OC)c2)C1=O,-3,0,-2,.,.,-4,.,.,.,.,
O=C(/C=C/c1ccco1)NC(=S)NNC(=O)c1ccco1,2,0,-1,-1,5,2,.,.,.,.,
COc1ccccc1Nc1nc(-c2cccs2)cs1,10,2,1.6*,0,10*,8.2*,126*,40*,2,16*,
CN(Cc1ccccc1)C(=O)c1ccco1,-3,0,-1,0,0,-2,.,.,.,.,
CCN(CC(=O)Nc1ccc(C)c(S(=O)(=O)N2CCOCC2)c1)Cc1ccccc1,-1,-2,-1,0,-1,-2,.,.,.,.,
NNc1nc2c(-c3ccc(Cl)cc3)nnn2c2ccccc12,10,2,0,5.8*,8.2*,8.1*,129*,37*,1,14*,
CCOc1ccc(-c2nc(CCl)cs2)cc1,13*,2,-1,3,7.6*,9.1*,114*,37*,0,3,
O=C1CC2c3cc(-c4cc5ccccc5o4)ccc3CCN2C(=O)CN1Cc1ccccc1 (stereo unspecified),0,0,-1,.,.,-2,.,.,.,.,
Cc1ccc(/C=C/c2nc3ccccc3[nH]2)o1,8,2,0,1,8.9*,8.3*,114*,38*,1,8.4*,
CCCNC(=O)Cn1c(=O)oc2cc(S(=O)(=O)N3CCCC3)ccc21,1,0,-1,1,0,0,.,.,.,.,
CC(C)(C)NC(=O)C(c1cc2ccccc2o1)n1c(=O)c(-c2cc3ccccc3[nH]2)nc2ccccc21 (stereo unspecified),4,0,0,.,.,5,.,.,.,.,
C[C@@H]1NC(=O)[C@H]2C[C@@]3(c4ccccc4)c4ccccc4N[C@H]3N2C1=O,3,-1,-1,.,.,-1,.,.,.,.,
COc1ccc(/C=N\NC(=O)c2sccc2C)cc1Cn1nc(C)cc1C,11*,9.9*,1.2*,3,8.1*,7.2*,42*,22*,0,4,DAX1 conf=1;SF1 AF2mut Luc=-4
O=C(C1CCN(S(=O)(=O)c2ccccc2)CC1)N1CCCCC1,-1,0,0,1,0,2,.,.,.,.,
O=C(O)c1ccc(N/N=C/C(Br)=C/c2ccccc2)cc1,22*,5.2*,1,-1,10.0*,8.1*,82*,36*,2,13*,DAX1 conf=13*;SF1 AF2mut Luc=4.2*
Oc1csc(Cc2nc(-c3ccc(Br)cc3)cs2)n1,12*,2,0,2,7.6*,8.8*,96*,38*,0,7.6*,
SMILES,hgDAF-12 ag,DAX1 inh-1,ssDAF12 agonist,DAX1 inh-2,FXN GAA850 act,hcDAF-12 act,GAA30 counter,FXN GAA850 conf,LXRb hcDAF ctr,hcDAF12 conf,others
Cc1ccc2nc(-c3ccc(O)c(O)c3)cn2c1,8,2,0,-3,10*,9.4*,122*,49*,1,9.9*,
COc1ccc(-c2cc(-c3nnc4sc(-c5cccs5)nn34)[nH]n2)cc1,6,1,-1,.,.,0,.,.,.,.,
Nc1nc(Cl)nc2c1ncn2[C@@H]1O[C@H](CO)[C@@H](O)[C@H]1O,-3,2,-2,-1,4,-5,.,.,.,.,
CN1OC[C@@H]2CN[C@H](c3ccc(-c4cc5ccccc5o4)cc3)C[C@@H]21,.,.,.,-5,-14,.,.,.,.,.,
ClCc1csc(-c2ccc(Cl)cc2)n1,1,0,-1,0,1,0,.,.,.,.,
CN1/C(=C\C(=O)COC(=O)c2ccc(O)cc2)C(C)(C)c2ccccc21,0,0,-2,1,2,-3,.,.,.,.,
COc1ccc(S(=O)(=O)N2CCN(C(=O)NCc3ccc(C)cc3)CC2)cc1,-1,0,-2,0,-1,-3,.,.,.,.,
O=c1[nH]c2ccccc2nc1/C=C(\O)c1cccs1,10*,2,0,2,11*,7.8*,116*,41*,1,13*,
CC(=O)c1ccc2c3c(cccc13)C(=O)N(CCc1ccccc1)C2=O,8,1,3.0*,0,7.8*,8.4*,112*,45*,1,9.7*,
CCc1ccc(-c2cn(C3CCCCC3)c(=S)[nH]2)cc1,7,1,0,0,8.0*,11*,58*,24*,0,1,

# Screens from PubChem BioAssay.
